Values joined by “and” are separate entries in the source; they are usually repeats but may differ in a detail not shown here. Equal entries are not always repeated. Hit rate of the full screen: of about 5,500 compounds, about 2,000 (36%) were called active. About 18% were inconclusive and are not listed. Rule as the data show it: active = normalized growth mostly below about 0.91 (no sharp cut-off); inconclusive = no clear call, values can overlap the other calls; inactive = mostly above about 0.92. The list shows a part of the results.
Experiment: chemical genetic growth profiling, strain panel (AID 1159580);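 also: tested at 20 µM; growth read once vehicle control cultures reached saturation at 30 °C; 1 = growth at the plate median or of vehicle wells; lower values mean less growth of the strain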
Conditions: S. cerevisiae deletion strains, growth OD
[1] = locus YGR078C, strain PAC10, stronger effect = lower value
[2] = locus YJR075W, strain HOC1, stronger effect = lower value
[3] = locus YMR263W, strain SAP30, stronger effect = lower value
[4] = locus YMR307W, strain GAS1, stronger effect = lower value
[5] = locus YAL040C, strain CLN3, stronger effect = lower value
[6] = locus YCL061C, strain MRC1 (second series), stronger effect = lower value
[7] = locus YDR363W, strain ESC2, stronger effect = lower value
[8] = locus YER002W, strain NOP16, stronger effect = lower value
[9] = locus YNL175C, strain NOP13, stronger effect = lower value
[10] = locus YNL197C, strain WHI3, stronger effect = lower value
[11] = locus YNL224C, strain SQS1, stronger effect = lower value
[12] = locus YNL322C, strain KRE1, stronger effect = lower value
[13] = locus YOR083W, strain WHI5 (second series), stronger effect = lower value

Measured: normalized growth

CN1C2C[C@H](OC(=O)[C@H](CO)c3ccccc3)C[C@H]1[C@@H](O)C2
inactive: locus YAL021C, strain ccr4, stronger effect = lower value 0.979 | locus YAL026C, strain drs2, stronger effect = lower value 1.04 | locus YAL030W, strain snc1, stronger effect = lower value 1.02 | locus YBL061C, strain skt5, stronger effect = lower value 1.03 | locus YBR009C, strain hhf1, stronger effect = lower value 1.01 | locus YBR021W, strain FUR4, stronger effect = lower value 0.995 | locus YBR023C, strain chs3, stronger effect = lower value 1.02 | locus YBR171W, strain sec66, stronger effect = lower value 1.01 | locus YBR229C, strain ROT2, stronger effect = lower value 1.01 | locus YBR231C, strain swc5, stronger effect = lower value 1.02 | locus YBR279W, strain paf1, stronger effect = lower value 1.02 | locus YCL011C, strain gbp2, stronger effect = lower value 1.01 | locus YCL016C, strain dcc1, stronger effect = lower value 0.998 | locus YCL029C, strain bik1, stronger effect = lower value 0.997 | locus YCL069W, strain vba3, stronger effect = lower value 1.01 | locus YCR088W, strain abp1, stronger effect = lower value 1.01 | locus YDL005C, strain med2, stronger effect = lower value 1.03 | locus YDL035C, strain GPR1, stronger effect = lower value 1.02 | locus YDL040C, strain nat1, stronger effect = lower value 1.02 | locus YDL074C, strain BRE1, stronger effect = lower value 1.01 | locus YDL101C, strain DUN1, stronger effect = lower value 1.01 | locus YDL134C, strain PPH21, stronger effect = lower value 1.01 | locus YDL185W, strain tfp1, stronger effect = lower value 0.992 | locus YDL192W, strain arf1, stronger effect = lower value 0.995 | locus YDR001C, strain nth1, stronger effect = lower value 1.02 | locus YDR069C, strain doa4, stronger effect = lower value 1.03 | locus YDR101C, strain arx1, stronger effect = lower value 1 | locus YDR137W, strain rgp1, stronger effect = lower value 1.03 | locus YDR159W, strain sac3, stronger effect = lower value 1.05 | locus YDR162C, strain NBP2, stronger effect = lower value 1.02 | locus YDR195W, strain ref2 1.01 | locus YDR297W, strain sur2, stronger effect = lower value 1.02 | locus YDR318W, strain mcm21, stronger effect = lower value 1 | locus YDR334W, strain swr1, stronger effect = lower value 1.01 | locus YDR335W, strain msn5, stronger effect = lower value 1.02 | locus YDR388W, stronger effect = lower value 1 | locus YDR392W, strain spt3, stronger effect = lower value 0.911 | locus YDR502C, strain sam2, stronger effect = lower value 1.01 | locus YEL003W, strain gim4, stronger effect = lower value 1.03 | locus YEL037C, strain rad23, stronger effect = lower value 1.01 | locus YEL061C, strain CIN8 (second series), stronger effect = lower value 1.02 | locus YEL061C, strain CIN8, stronger effect = lower value 1.01 | locus YER015W, strain faa2, stronger effect = lower value 1.01 | locus YER016W, strain bim1, stronger effect = lower value 1.03 | locus YER110C, stronger effect = lower value 1 | locus YER111C, strain swi4, stronger effect = lower value 1.02 | locus YER155C, strain BEM2 (second series), stronger effect = lower value 1.02 | locus YER155C, strain BEM2, stronger effect = lower value 1.01 | locus YER167W, strain BCK2, stronger effect = lower value 1 | locus YFR010W, strain ubp6, stronger effect = lower value 1.04 | locus YGL078C, strain dbp3, stronger effect = lower value 0.999 | locus YGL086W, strain mad1, stronger effect = lower value 0.993 | locus YGL167C, strain pmr1, stronger effect = lower value 1.02 | locus YGL173C, strain kem1, stronger effect = lower value 1.03 | locus YGL227W, strain vid30, stronger effect = lower value 1.02 | locus YGL240W, strain doc1, stronger effect = lower value 1.02 | locus YGL248W, strain PDE1, stronger effect = lower value 1.01 | locus YGL253W, strain hxk2, stronger effect = lower value 1.04 | [1] 1.01 | locus YGR135W, strain pre9, stronger effect = lower value 1 | locus YGR229C, strain SMI1, stronger effect = lower value 1.02 | locus YGR252W, strain gcn5, stronger effect = lower value 0.955 | locus YHR013C, strain ard1, stronger effect = lower value 1.01 | locus YHR027C, strain rpn1, stronger effect = lower value 1.01 | locus YHR030C, strain SLT2, stronger effect = lower value 1.01 | locus YHR079C, strain IRE1 (second series), stronger effect = lower value 1 | locus YHR079C, strain IRE1, stronger effect = lower value 0.992 | locus YHR094C, strain hxt1, stronger effect = lower value 0.992 | locus YHR129C, strain ARP1, stronger effect = lower value 1.01 | locus YHR142W, strain chs7, stronger effect = lower value 1.03 | locus YHR200W, strain rpn10, stronger effect = lower value 1 | locus YIL066C, strain RNR3, stronger effect = lower value 1.02 | locus YIL073C, strain SPO22, stronger effect = lower value 1.01 | locus YIL125W, strain kgd1, stronger effect = lower value 0.991 | locus YIR030C, strain dcg1, stronger effect = lower value 0.99 | locus YJL092W, strain hpr5, stronger effect = lower value 1.02 | locus YJL095W, strain BCK1 (second series), stronger effect = lower value 1.01 | locus YJL095W, strain BCK1, stronger effect = lower value 1.02 and 1 | locus YJL115W, strain asf1, stronger effect = lower value 1.01 | locus YJL129C, strain trk1, stronger effect = lower value 1.02 | locus YJL134W, strain LCB3, stronger effect = lower value 1.01 | locus YJL154C, strain vps35, stronger effect = lower value 1.02 | locus YJL164C, strain tpk1, stronger effect = lower value 0.996 | locus YJL166W, strain qcr8, stronger effect = lower value 1.03 | locus YJL168C, strain set2, stronger effect = lower value 1 | locus YJL187C, strain SWE1 (second series), stronger effect = lower value 1.01 | locus YJR043C, strain POL32, stronger effect = lower value 1.03 | locus YJR066W, strain TOR1, stronger effect = lower value 0.96 | [2] 1.01 | locus YKL009W, strain mrt4, stronger effect = lower value 1.01 | locus YKL068W, stronger effect = lower value 0.987 | locus YKL085W, strain MDH1 (second series), stronger effect = lower value 1.01 | locus YKL085W, strain MDH1, stronger effect = lower value 1.01 | locus YKL160W, strain elf1, stronger effect = lower value 1 | locus YKL190W, strain CNB1, stronger effect = lower value 1.01 | locus YKR001C, strain vps1, stronger effect = lower value 0.981 | locus YKR026C, strain gcn3, stronger effect = lower value 1.01 | locus YKR091W, strain srl3, stronger effect = lower value 1.02 | locus YLL001W, strain dnm1, stronger effect = lower value 1.02 | locus YLL026W, stronger effect = lower value 1.02 | locus YLL041C, strain sdh2, stronger effect = lower value 1.02 | locus YLR027C, strain aat2, stronger effect = lower value 1.03 | locus YLR039C, strain RIC1, stronger effect = lower value 1.03 | locus YLR058C, strain SHM2, stronger effect = lower value 1.01 | locus YLR102C, strain apc9, stronger effect = lower value 0.997 | locus YLR113W, strain HOG1, stronger effect = lower value 0.978 | locus YLR221C, strain rsa3, stronger effect = lower value 1.02 | locus YLR258W, strain gsy2, stronger effect = lower value 1.02 | locus YLR262C, strain YPT6 (second series), stronger effect = lower value 1.03 | locus YLR262C, strain YPT6, stronger effect = lower value 1.05 | locus YLR268W, strain sec22, stronger effect = lower value 0.995 | locus YLR320W, strain mms22, stronger effect = lower value 1.04 | locus YLR330W, strain CHS5, stronger effect = lower value 1.01 | locus YLR342W, strain FKS1 (second series), stronger effect = lower value 1.02 | locus YLR342W, strain FKS1, stronger effect = lower value 1.02 | locus YLR357W, strain rsc2, stronger effect = lower value 1 | locus YLR370C, strain arc18, stronger effect = lower value 1.01 | locus YLR371W, strain rom2, stronger effect = lower value 0.989 | locus YLR384C, strain iki3, stronger effect = lower value 1.02 | locus YLR418C, strain cdc73, stronger effect = lower value 0.991 | locus YML016C, strain PPZ1, stronger effect = lower value 1.01 | locus YML032C, strain rad52, stronger effect = lower value 0.99 | locus YML120C, strain ndi1, stronger effect = lower value 1 | locus YML124C, strain tub3, stronger effect = lower value 1 | locus YMR058W, strain fet3, stronger effect = lower value 1.03 | locus YMR078C, strain ctf18, stronger effect = lower value 0.999 | locus YMR125W, strain sto1, stronger effect = lower value 0.983 | locus YMR129W, stronger effect = lower value 1.02 | locus YMR205C, strain PFK2, stronger effect = lower value 1.04 | locus YMR223W, strain ubp8, stronger effect = lower value 1.02 | locus YMR231W, strain pep5, stronger effect = lower value 1.01 | [3] 1.01 | [4] 0.97 | locus YNL067W, strain RPL9B, stronger effect = lower value 1.01 | locus YNL071W, strain lat1, stronger effect = lower value 1.02 | locus YNL183C, strain NPR1, stronger effect = lower value 0.96 | locus YNL209W, strain ssb2, stronger effect = lower value 1.04 | locus YNL233W, strain BNI4, stronger effect = lower value 0.992 | locus YNL248C, strain rpa49, stronger effect = lower value 0.941 | locus YNL250W, strain rad50, stronger effect = lower value 1 | locus YNL271C, strain bni1, stronger effect = lower value 0.99 | locus YNL298W, strain CLA4, stronger effect = lower value 1.02 | locus YNL307C, strain MCK1, stronger effect = lower value 0.995 | locus YNL322C, strain KRE1 (second series), stronger effect = lower value 1.01 | locus YNR049C, strain mso1, stronger effect = lower value 1.01 | locus YNR052C, strain pop2, stronger effect = lower value 0.992 | locus YOL006C, strain TOP1, stronger effect = lower value 0.998 | locus YOL012C, strain htz1 0.77 | locus YOL147C, strain pex11, stronger effect = lower value 1 | locus YOR001W, strain rrp6, stronger effect = lower value 1.04 | locus YOR061W, strain CKA2, stronger effect = lower value 1.01 | locus YOR069W, strain VPS5, stronger effect = lower value 1.01 | locus YOR070C, strain gyp1, stronger effect = lower value 1.03 | locus YOR080W, strain dia2, stronger effect = lower value 1.02 | locus YOR083W, strain WHI5, stronger effect = lower value 1.01 | locus YOR106W, strain vam3, stronger effect = lower value 0.994 | locus YOR136W, strain idh2, stronger effect = lower value 0.992 | locus YOR144C, strain elg1, stronger effect = lower value 0.997 | locus YOR184W, strain ser1, stronger effect = lower value 1.02 | locus YOR231W, strain MKK1, stronger effect = lower value 0.99 | locus YOR265W, strain rbl2, stronger effect = lower value 1.01 | locus YOR270C, strain vph1, stronger effect = lower value 1.07 | locus YOR290C, strain snf2, stronger effect = lower value 0.969 | locus YOR316C, strain cot1, stronger effect = lower value 1 | locus YPL051W, strain arl3, stronger effect = lower value 1 | locus YPL078C, strain atp4, stronger effect = lower value 0.984 | locus YPL106C, strain sse1, stronger effect = lower value 1.01 | locus YPL240C, strain hsp82, stronger effect = lower value 1.02 | locus YPL256C, strain CLN2, stronger effect = lower value 1 | locus YPR119W, strain clb2, stronger effect = lower value 1 | locus YPR141C, strain kar3, stronger effect = lower value 0.995 | locus YPR163C, strain tif3, stronger effect = lower value 1.02 | locus YPR167C, strain met16, stronger effect = lower value 1 | strain wtn01, stronger effect = lower value 0.986

CN1C2CCC1CC(OC(=O)c1c[nH]c3ccccc13)C2 (centres undefined)
inactive: [5] 0.995 | [6] 1 | [7] 1.01 | [8] 0.994 | [1] 1.02 | [2] 1 | [3] 1 | [4] 1.01 | locus YNL128W, strain TEP1, stronger effect = lower value 0.995 | locus YNL153C, strain GIM3, stronger effect = lower value 1.01 | [9] 1 | [10] 1.02 | [11] 0.985 | [12] 1.03 | [13] 1.01 | locus YPL055C, strain LGE1, stronger effect = lower value 1.02

CN1C2CCC1CC(OC(=O)c1cc(Cl)cc(Cl)c1)C2 (centres undefined)
inactive: [5] 1 | [6] 1 | [7] 0.99 | [8] 0.997 | [1] 1.01 | [2] 0.997 | [3] 0.999 | [4] 1 | [9] 1.01 | [10] 1.01 | [11] 1.03 | [12] 0.996 | [13] 1.01 | locus YPL241C, strain CIN2, stronger effect = lower value 1
